# Measurements taken from the supplement of paper PMC12282887.
# ± gives the standard deviation of the averaged measurements.
# System: E. coli BW25113 marRABp lux reporter
# Assay: promoter activity interaction Z-score (Lux/OD deviation from empty-vector control); higher = stronger promoter induction by the compound
# Experimental: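 E. coli BW25113 (wild type or ΔmarA/ΔsoxS/Δrob) carrying pTU175 luxCDABE promoter reporters was grown in LB in 384-well plates at 37°C with each of 94 compounds at 4 two-fold concentrations, in biological duplicates. Luminescence and OD600 were read every 30 min for 12 h and integrated as AUC over 8 h (0-8 h WT, 1-9 h mutants). Lux AUC was divided by OD AUC; the interaction score is the residual of a Huber robust fit of each promoter against the empty-vector control, then Z-transformed per promoter.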
smiles,measurement,setting,value
C[n+]1ccc(-c2cc[n+](C)cc2)cc1 [Paraquat],promoter activity interaction Z-score,"0.64 µg/ml, genetic background: wild type",0.0393 ± 0.059
same,promoter activity interaction Z-score,"0.64 µg/ml, genetic background: ΔmarA",0.259 ± 0.056
same,promoter activity interaction Z-score,"0.64 µg/ml, genetic background: Δrob",0.471 ± 0.061
same,promoter activity interaction Z-score,"0.64 µg/ml, genetic background: ΔsoxS",0.397 ± 0.44
same,promoter activity interaction Z-score,"1.3 µg/ml, genetic background: wild type",0.123 ± 0.012
same,promoter activity interaction Z-score,"1.3 µg/ml, genetic background: ΔmarA",0.332 ± 0.16
same,promoter activity interaction Z-score,"1.3 µg/ml, genetic background: Δrob",0.857 ± 0.029
same,promoter activity interaction Z-score,"1.3 µg/ml, genetic background: ΔsoxS",0.407 ± 0.47
same,promoter activity interaction Z-score,"2.6 µg/ml, genetic background: wild type",0.508 ± 0.11
same,promoter activity interaction Z-score,"2.6 µg/ml, genetic background: ΔmarA",0.467 ± 0.19
same,promoter activity interaction Z-score,"2.6 µg/ml, genetic background: Δrob",1.16 ± 0.33
same,promoter activity interaction Z-score,"2.6 µg/ml, genetic background: ΔsoxS",0.215 ± 0.34
same,promoter activity interaction Z-score,"5.1 µg/ml, genetic background: wild type",1.52 ± 0.99
same,promoter activity interaction Z-score,"5.1 µg/ml, genetic background: ΔmarA",1.25 ± 0.44
same,promoter activity interaction Z-score,"5.1 µg/ml, genetic background: Δrob",2.54 ± 0.066
same,promoter activity interaction Z-score,"5.1 µg/ml, genetic background: ΔsoxS",0.698 ± 0.45
NCCc1c[nH]c2ccc(O)cc12 [Serotonine],promoter activity interaction Z-score,"13.3 µg/ml, genetic background: wild type",-0.413 ± 0.011
same,promoter activity interaction Z-score,"13.3 µg/ml, genetic background: ΔmarA",-0.686 ± 0.15
same,promoter activity interaction Z-score,"13.3 µg/ml, genetic background: Δrob",-0.419 ± 0.028
same,promoter activity interaction Z-score,"13.3 µg/ml, genetic background: ΔsoxS",-0.41 ± 0.18
same,promoter activity interaction Z-score,"26.6 µg/ml, genetic background: wild type",-0.214 ± 0.13
same,promoter activity interaction Z-score,"26.6 µg/ml, genetic background: ΔmarA",-0.554 ± 0.18
same,promoter activity interaction Z-score,"26.6 µg/ml, genetic background: Δrob",-0.414 ± 0.15
same,promoter activity interaction Z-score,"26.6 µg/ml, genetic background: ΔsoxS",-0.421 ± 0.26
same,promoter activity interaction Z-score,"53.2 µg/ml, genetic background: wild type",-0.616 ± 0.21
same,promoter activity interaction Z-score,"53.2 µg/ml, genetic background: ΔmarA",-0.71 ± 0.041
same,promoter activity interaction Z-score,"53.2 µg/ml, genetic background: Δrob",-0.479 ± 0.089
same,promoter activity interaction Z-score,"53.2 µg/ml, genetic background: ΔsoxS",-0.523 ± 0.25
same,promoter activity interaction Z-score,"106.3 µg/ml, genetic background: wild type",-0.518 ± 0.15
same,promoter activity interaction Z-score,"106.3 µg/ml, genetic background: ΔmarA",-0.531 ± 0.2
same,promoter activity interaction Z-score,"106.3 µg/ml, genetic background: Δrob",-0.324 ± 0.025
same,promoter activity interaction Z-score,"106.3 µg/ml, genetic background: ΔsoxS",-0.498 ± 0.093
C[C@]12CC[C@H]3[C@@H](CCC4=CC(=O)CC[C@@]43C)[C@@H]1CC[C@@H]2O [Testosterone],promoter activity interaction Z-score,"18 µg/ml, genetic background: wild type",-0.549 ± 0.28
same,promoter activity interaction Z-score,"18 µg/ml, genetic background: ΔmarA",-0.238 ± 0.15
same,promoter activity interaction Z-score,"18 µg/ml, genetic background: Δrob",-0.5774 ± 0.0046
same,promoter activity interaction Z-score,"18 µg/ml, genetic background: ΔsoxS",-0.238 ± 0.058
same,promoter activity interaction Z-score,"36.1 µg/ml, genetic background: wild type",-0.712 ± 0.027
same,promoter activity interaction Z-score,"36.1 µg/ml, genetic background: ΔmarA",-0.0596 ± 0.21
same,promoter activity interaction Z-score,"36.1 µg/ml, genetic background: Δrob",-0.24 ± 0.17
same,promoter activity interaction Z-score,"36.1 µg/ml, genetic background: ΔsoxS",-0.368 ± 0.14
same,promoter activity interaction Z-score,"72.1 µg/ml, genetic background: wild type",-0.654 ± 0.22
same,promoter activity interaction Z-score,"72.1 µg/ml, genetic background: ΔmarA",-0.0306 ± 0.33
same,promoter activity interaction Z-score,"72.1 µg/ml, genetic background: Δrob",-0.303 ± 0.014
same,promoter activity interaction Z-score,"72.1 µg/ml, genetic background: ΔsoxS",-0.398 ± 0.14
same,promoter activity interaction Z-score,"144.2 µg/ml, genetic background: wild type",-0.399 ± 0.038
same,promoter activity interaction Z-score,"144.2 µg/ml, genetic background: ΔmarA",-0.0772 ± 0.21
same,promoter activity interaction Z-score,"144.2 µg/ml, genetic background: Δrob",-0.448 ± 0.17
same,promoter activity interaction Z-score,"144.2 µg/ml, genetic background: ΔsoxS",-0.258 ± 0.0049
